Screens (PubChem)
Sampled rows, rich in hits. Any-hit rate of the full collection: about 1.4%.
PrP UTR inh – inhibition of PrP 5' UTR reporter expression | cell-based PrP 5' UTR mRNA reporter, plate reader | inhibition, % (concentration not given with the values) | 340,000 tested, 0.35% active | AID 488862; in the data active = inhibition above about 52%
PrPC surface inh – cell surface PrPC inhibition, primary TR-FRET screen | P04156 | TR-FRET read-out | inhibition, % at 13.8 µM | 370,000 tested, 0.43% active | AID 720596; in the data active = inhibition above about 24%
Mtb hypoxia inh – inhibitors of hypoxia-regulated fluorescent reporter in Mycobacterium tuberculosis; AID 1159583; M. tuberculosis hypoxia-regulated fluorescent reporter, fluorescence; fluorescence inhibition, % (concentration not given with the values); 300,000 tested, 0.1% active; in the data active = fluorescence inhibition mostly above about 23%, no sharp cut-off; inactive = mostly below about 17%
RecA intein inh – Mtb RecA intein splicing inhibition | P9WHJ3 | cell-free RecA intein splicing, fluorescence | inhibition, % (test concentration not listed) | 290,000 tested, 0.75% active; in the data active = inhibition above about 30%
Target sequence (P9WHJ3 whole entry, looked up): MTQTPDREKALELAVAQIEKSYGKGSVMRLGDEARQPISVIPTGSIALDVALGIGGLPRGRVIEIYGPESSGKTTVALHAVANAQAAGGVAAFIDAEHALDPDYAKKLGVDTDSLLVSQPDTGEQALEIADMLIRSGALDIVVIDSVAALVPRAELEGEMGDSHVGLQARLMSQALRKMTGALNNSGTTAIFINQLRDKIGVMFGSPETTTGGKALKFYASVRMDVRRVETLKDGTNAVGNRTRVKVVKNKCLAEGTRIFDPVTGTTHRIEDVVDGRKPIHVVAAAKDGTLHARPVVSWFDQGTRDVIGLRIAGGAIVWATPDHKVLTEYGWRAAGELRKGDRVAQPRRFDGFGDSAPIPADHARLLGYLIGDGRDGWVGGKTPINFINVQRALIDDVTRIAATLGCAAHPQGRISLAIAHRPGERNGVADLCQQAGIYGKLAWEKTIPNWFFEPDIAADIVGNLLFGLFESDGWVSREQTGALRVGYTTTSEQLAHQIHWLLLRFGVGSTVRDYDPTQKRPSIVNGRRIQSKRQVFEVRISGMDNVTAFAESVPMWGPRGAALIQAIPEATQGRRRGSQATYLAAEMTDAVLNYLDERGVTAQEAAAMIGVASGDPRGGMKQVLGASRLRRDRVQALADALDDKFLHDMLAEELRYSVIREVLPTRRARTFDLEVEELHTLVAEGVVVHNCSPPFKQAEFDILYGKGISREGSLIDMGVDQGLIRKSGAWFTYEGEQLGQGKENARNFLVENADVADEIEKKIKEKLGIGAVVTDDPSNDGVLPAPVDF
SARS 3CLpro inh – SARS-CoV 3CLpro protease inhibition; recombinant SARS-CoV 3CLpro, quenched FRET peptide cleavage; inhibition, % at 6 µM; 290,000 tested, 0.14% active; AID 1706; in the data active = inhibition above about 12%
BJeLR lethal – kills HRASV12-expressing BJeLR cells. 300,000 tested, 0.17% active. inhibition, % (concentration not given with the values). BJeLR (HRASV12) viability, CellTiter-Glo ATP luminescence, 48 h; in the data active = inhibition above about 50%
GFP chromophore – counter-screen: blocks GFP chromophore formation. shares compounds with RecA intein inh. cell-free GFP chromophore formation, fluorescence. EC50, µM. 2,100 tested, 83% active. AID 434968; call rule not given here
Of the large screens only hits and unclear results are named; the others gave an inactive call (follow-up assays come after a bar, where shown).

Cn1c(=O)c2c(nc(CN3CCc4ccccc4C3)n2CCc2ccccc2)n(C)c1=O	none (no result: PrP UTR inh, PrPC surface inh, Mtb hypoxia inh, RecA intein inh, BJeLR lethal)
Cc1cccc(C2C3C(=O)N(Cc4ccccc4)C(=O)C3[C@]3(CC(C)C)C(=O)N(c4cccc(Cl)c4)C(=O)N23)c1 (stereo not given in full)	none (no result: PrP UTR inh, PrPC surface inh, RecA intein inh, SARS 3CLpro inh, BJeLR lethal)
O=C(C1=CC(c2coc3ccccc3c2=O)CC(OCc2ccc(CO)cc2)O1)N1CCOCC1 (stereo not given)	none (no result: PrP UTR inh, PrPC surface inh, RecA intein inh, SARS 3CLpro inh, BJeLR lethal)
Cc1ccc(C(=O)C(OC(=O)CN2C(=O)c3ccccc3C2=O)c2ccccc2)cc1C (stereo not given)	RecA intein inh 31 | GFP chromophore inactive
NC(CO)c1cn(C(Cc2cc3ccccc3[nH]2)C(=O)N2CCNCC2)nn1 (stereo not given)	none (no result: PrP UTR inh, PrPC surface inh, RecA intein inh, SARS 3CLpro inh, BJeLR lethal)
CCN1C(=O)c2c(C)nc3ccccc3c2C1=O	RecA intein inh 47.4 (no result: PrPC surface inh) | GFP chromophore 2.24
Cc1nn(-c2cccc(Cl)c2)c2c1C(c1ccncc1)C(C#N)=C(N)O2 (stereo not given)	RecA intein inh 57.1 | GFP chromophore 23
O=[N+]([O-])c1cc([N+](=O)[O-])c2oc(-c3ccccc3)c(Br)c2c1O	RecA intein inh 30.4 (no result: PrPC surface inh) | GFP chromophore inactive
COc1cc(C2C(C#N)=C(N)Oc3n[nH]c(-c4cccnc4)c32)cc(Br)c1O (stereo not given)	RecA intein inh 81.0 | GFP chromophore 14.2
N#C/C(=C\c1ccccc1C(F)(F)F)C(=O)Nc1ccccc1	none
CC(=O)NCCn1c(SCC(=O)NCc2ccco2)nc2ccccc2c1=O	RecA intein inh 66.6 | GFP chromophore 24.9
CCC=CC(=O)N1CC2(CC(c3cccc(NC(=O)COc4ccc(Cl)cc4)c3)=NO2)CC1C(N)=O (stereo not given)	none (no result: PrP UTR inh, PrPC surface inh, RecA intein inh, SARS 3CLpro inh, BJeLR lethal)
N#CC1=C(N)Oc2n[nH]c(-c3ccccc3)c2C1c1ccncc1 (stereo not given)	RecA intein inh 64.6 | GFP chromophore 26.7
Cc1ccc(CNC(=O)c2ccc(S(=O)(=O)N3CCCCC3)cc2)cc1	none (no result: RecA intein inh, SARS 3CLpro inh, BJeLR lethal)
CC(C)c1[nH]nc2c1C(c1ccc(OC(=O)c3ccco3)cc1)C(C#N)=C(N)O2 (stereo not given)	RecA intein inh 46.2 | GFP chromophore 20.1
COc1ccccc1N1C(=O)Cc2ccccc2C1=O	RecA intein inh 31.1 | GFP chromophore 11.3
O=C(C=Cc1cccs1)N1CCC2(CC1)Oc1ccc(Cl)cc1C(=O)C21CC(c2cccnc2)=NO1 (stereo not given)	none (no result: PrP UTR inh, PrPC surface inh, RecA intein inh, SARS 3CLpro inh, BJeLR lethal)
C=CCn1c(-c2cccnc2Cl)nc2ccccc21	RecA intein inh 85 | GFP chromophore inactive
CCc1ccc(-n2c(O)c(C=NN3CCCCC3c3cccnc3)c(=O)[nH]c2=O)cc1 (stereo not given)	none (no result: PrP UTR inh, PrPC surface inh, RecA intein inh, SARS 3CLpro inh, BJeLR lethal)
COC(=O)C1=CC(C(=O)OC)C2C3=C(C(=O)C24CCCCC4)C(C)n2c(=O)n(C)c(=O)n2C3C1 (stereo not given)	none (no result: PrP UTR inh, PrPC surface inh, RecA intein inh, SARS 3CLpro inh, BJeLR lethal)
CCOc1ccc(-c2[nH]nc3c2C(c2ccc(O)cc2)C(C#N)=C(N)O3)cc1 (stereo not given)	RecA intein inh 62.5 | GFP chromophore 14.7
C#CCOCCOCCOCCNc1nc(N2CCN(C(=O)C(C(C)CC)n3cc(C(N)CO)nn3)CC2)nc(N2CCN(C(=O)C(C(C)CC)n3cc(C(N)COC(=O)C(F)(F)F)nn3)CC2)n1 (stereo not given)	none (no result: PrP UTR inh, PrPC surface inh, RecA intein inh, SARS 3CLpro inh, BJeLR lethal)
N#C/C(=C\c1c(F)cccc1Cl)c1nn(-c2ccccc2)c(-n2cccc2)c1C#N	RecA intein inh 46.3 (no result: Mtb hypoxia inh) | GFP chromophore inactive
CC(=O)OCC1OC(CC=NOC(C)c2cn(C(CO)Cc3ccccc3)nn2)C=CC1OC(C)=O (stereo not given)	none (no result: PrP UTR inh, PrPC surface inh, RecA intein inh, SARS 3CLpro inh, BJeLR lethal)
CCC(=O)c1cn(C(CCC(OC)OC)CC(=O)OC(C)(C)C)cc1CC (stereo not given)	none (no result: PrP UTR inh, PrPC surface inh, RecA intein inh, SARS 3CLpro inh, BJeLR lethal)
CCc1ccc(C2C(C#N)=C(N)C(C#N)(C#N)C3=CCC(C(C)(C)C)CC32)cc1 (stereo not given)	RecA intein inh 30 (no result: PrPC surface inh) | GFP chromophore 15
Cn1c(SCC(=O)NCC2CCCO2)ncc(C(=O)Nc2ccc(Cl)cc2)c1=O (stereo not given)	RecA intein inh 54.3 (no result: SARS 3CLpro inh) | GFP chromophore inactive
COCCNC(=S)NN=Cc1c2ccccc2cc2ccccc12	none (no result: PrP UTR inh, PrPC surface inh, RecA intein inh, SARS 3CLpro inh, BJeLR lethal)
O=c1[nH]c(Nc2ccccc2)cc2cc(Br)ccc12	RecA intein inh 89.7 (no result: SARS 3CLpro inh) | GFP chromophore 6.01
COc1cc(C=NNC(=O)c2nnn(-c3nonc3N)c2C(C)C)ccc1OCc1ccc(F)cc1	none (no result: PrP UTR inh, PrPC surface inh, RecA intein inh, SARS 3CLpro inh, BJeLR lethal)
